Experimental data as given in PubChem BioAssay (NCATS).
Values joined by “and” are separate entries in the source; they are usually repeats but may differ in a detail not shown here. Equal entries are not always repeated. Records with an inconclusive call do not appear. Active and inactive are the calls of the source. Unless noted, the call rests on the fitted dose curve; in most records, active means well fitted curve in the direction sought with a large enough effect; inconclusive means small, poorly fitted or top-dose-only effect, or another doubt; inactive means no such curve, though single readings can be large; an effect the other way counts as inactive or inconclusive.

Legend:
[1] = Cellular Toxicity (caspase-3) SHSY5Y (AID 657)
Summary of the method: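 Cells plated and incubated 5 h at 37 °C, dosed over a concentration range, incubated 16 h, then given Caspase-Glo 3/7 reagent for 1 h at room temperature before luminescence reading. Staurosporine (10 uM) defined full stimulation.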

[2] = Cellular Toxicity (caspase-3) BJ (AID 658);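 further: 0% = DMSO basal and 100% = 10 µM staurosporine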
Summary of the method: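 Luminescent aminoluciferin-substrate cleavage reports caspase 3/7 activity in normal human BJ fibroblasts after 16 hr compound exposure at 37 °C. Normalized to DMSO (basal) and 10 uM staurosporine (100%); AC50 from Hill fit of concentration-response.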

[3] = Cellular Toxicity (caspase-3) N2a (AID 665);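 further: compound exposure lasted 16 h at 37 °C before readout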
Summary of the method: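 Mouse N2a neuroblastoma cells (1500/well) were treated with compounds for 16 h at 37 °C, then caspase-3/7 activity was read by Caspase-Glo luminescence after 1 h at room temperature. Data were normalized to DMSO and 10 uM staurosporine; AC50 from Hill fits.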

[4] = Cellular Toxicity (caspase-3) Renal Proximal Tubule (AID 667);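 further: cells exposed to compound for 16 hours at 37 °C before detection; 0% = DMSO basal and 100% = 10 µM staurosporine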
Summary of the method: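 In qHTS format, rat primary proximal tubule cells seeded at 1000 per well are exposed to compounds for 16 hours at 37 °C. An increase in Caspase-Glo 3/7 luminescence indicates caspase activation.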

[5] = MultiTox-Fluor Cytotoxicity Assay - LYMP1-001 - Dead Cells (AID 946)
Summary of the method: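 Cytotoxicity as increased dead-cell protease fluorescence (bis-AAF-R110, 485/520 nm), read 60 min after MultiTox-Fluor reagent. Human lymphoblastoid line exposed 16 h; Hill-fitted AC50, with DMSO as 0% and 15 uM tetraoctylammonium bromide as 100%.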

[6] = Cell Viability - LYMP1-002 - Assay at 16 hr (AID 948);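 further: 0% = DMSO alone and full effect = 92 µM tetraoctylammonium bromide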
Summary of the method: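 Acute cytotoxicity is scored as a concentration-dependent fall in intracellular ATP in a human lymphoblastoid line (LYMP1-002) after 16 hr compound exposure at 37 C, measured by luciferase luminescence.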

[7] = MultiTox-Fluor Cytotoxicity Assay - LYMP1-003 - Dead Cells (AID 961); further: nearly all actives have a fitted effect of over 70% in size
Summary of the method: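 Dead-cell protease release, detected as bis-AAF-R110 fluorescence at 485/520 nm, was measured in LYMP1-003 cells after 16 h compound treatment at 37 C. AC50 values came from Hill-modeled qHTS curves normalized to DMSO (0%) and 15 uM tetraoctylammonium bromide (100%).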

[8] = Cell Viability - LYMP1-003 - Assay at 24 hr (AID 963);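 further: plate controls were DMSO only for no effect and tetraoctylammonium bromide positive control for full effect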
Summary of the method: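 Human lymphoblastoid LYMP1-003 cells (2500/well) were rested 5 hr at 37 C, then exposed to compounds in complete medium for 24 hr at 37 C. Cellular ATP was quantified by CellTiter-Glo luminescence, and AC50 values came from Hill fits of concentration-response data.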

[9] = Cell Viability - LYMP2-003 (AID 965);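 further: cells exposed to compounds for 24 h before reading; 0% = DMSO only and full effect = 92 µM tetraoctylammonium bromide; nearly all actives have a fitted effect of over 50% in size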
Summary of the method: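 Acute cytotoxicity is scored as a concentration-dependent drop in intracellular ATP, measured by luciferase luminescence in human lymphoblastoid cells treated for 24 hours at 37 C. AC50 values derive from Hill-equation modelling.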

[10] = Cell Viability - LYMP2-013 (AID 970);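 further: series mostly up to about 92 µM; 0% = DMSO only and full inhibition = tetraoctylammonium bromide control; nearly all actives have a fitted effect of over 55% in size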
Summary of the method: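 Human lymphoblastoid cells, 2500/well, were preincubated 5 hr at 37 C, then treated with compounds for 24 hr at 37 C in complete medium. Intracellular ATP was read by CellTiter-Glo luminescence; AC50 from Hill-equation fits of concentration-response data.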

[11] = Cell Viability - LYMP2-019 (AID 973);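 further: 0% = DMSO alone and full effect = 92 µM tetraoctylammonium bromide; nearly all actives have a fitted effect of over 55% in size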
Summary of the method: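 Human lymphoblastoid cells were seeded at 2500 cells/well, preincubated 5 hr at 37 C, then exposed to compounds for 24 hr at 37 C in complete medium. Intracellular ATP was measured by CellTiter-Glo luminescence; AC50 from Hill fits.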

[12] = Cell Viability - LYMP2-008 (AID 980); further: on the % scale 0 is the no-effect control and ±100 the full control effect; nearly all actives have a fitted effect of over 60% in size
Summary of the method: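 Human lymphoblastoid cells (2500/well) were plated, held 5 hr at 37 C, then exposed to compounds for 24 hr at 37 C in complete medium. Intracellular ATP was read by CellTiter-Glo luminescence; AC50 from Hill-fitted concentration-response.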

[13] = Cell Viability - LYMP2-012 (AID 982);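 further: cellular ATP by luciferase luminescence where a drop means cytotoxicity; cells exposed to compound for one day before reading; 0% = DMSO only and full loss = 92 µM tetraoctylammonium bromide; nearly all actives have a fitted effect of over 55% in size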
[14] = Cell Viability - LYMP2-016 (AID 984); further: on the % scale 0 is the no-effect control and ±100 the full control effect; nearly all actives have a fitted effect of over 55% in size
Summary of the method: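 Acute toxicity in a Coriell human lymphoblastoid line is scored as loss of intracellular ATP over 24 h of treatment in complete medium. CellTiter-Glo signal is fitted across concentrations with the Hill equation to give AC50.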

[15] = Cell Viability - LYMP1-002 - Assay at 24 hr (AID 993); further: on the % scale 0 is the no-effect control and ±100 the full control effect
Summary of the method: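 Human lymphoblastoid LYMP1-002 cells, 2500/well in complete medium, were treated with compounds for 24 h at 37 C; intracellular ATP was read by CellTiter-Glo luminescence. AC50 values came from Hill-equation fits of qHTS concentration-response data.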

[16] = Cell Viability - LYMP1-002 - Assay at 40 hr (AID 994);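 further: 0% = DMSO only and full inhibition = 92 µM tetraoctylammonium bromide; nearly all actives have a fitted effect of over 60% in size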
Summary of the method: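 Human lymphoblastoid cells, 2500/well in complete medium, were preincubated 5 hr at 37 C, then exposed to compounds for 40 hr at 37 C. Intracellular ATP was read by CellTiter-Glo luminescence after 30 min at room temperature; AC50 from Hill-equation fits.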

[17] = qHTS Assay for Identification of Small Molecule Inducers of Hypoxia Response (AID 2120; active means well fitted curve in the direction sought with a large enough effect in the signal ratio, with a control signal flat, not every such curve was filed as active; the % refers to the signal ratio; further: 0% is about no effect)
Summary of the method: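 HRE-beta-lactamase reporter in CellSensor HRE-bla ME-180 cells, 2500 cells/well in Opti-MEM with 0.5% dialyzed FBS; compounds tested as titration series, 17 h at 37 degrees C. CCF4 substrate 2.5 h at room temperature; AC50 from 460/530 nm ratio.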

[18] = target: Peroxisome proliferator-activated receptor alpha (Homo sapiens) (UniProt Q07869); assay: qHTS assay for small molecule agonists of the peroxisome proliferator-activated receptor alpha (PPARalpha) signaling pathway (AID 651778); conditions: PathHunter PPARalpha complementation, chemiluminescence, 6 h; active compounds read high; further: % of control where 0% means no effect
Summary of the method: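 Cells plated at 2,000/well and held overnight at 37 C, 5% CO2, then compound added by pin tool for 6 hr; after PathHunter detection reagent and 60 min at room temperature, chemiluminescence from enzyme complementation was read.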

[19] = qHTS assay for cell viability of HEK293 cells (AID 743288); conditions: ATP luminescence (CellTiter-Glo), 18 h, active compounds read low; further: on the % scale 0 is the no-effect control and ±100 the full control effect; nearly all actives have a fitted effect of over 50% in size
Summary of the method: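 The Tox21 protocol used parental HEK293 cells treated for 18 h at 37 C with compounds delivered by pintool; ATP-coupled luminescence after 30 min at room temperature gave viability.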

[20] = qHTS assay for cell viability of the p53RE-bla HCT-116 cell line (AID 743292)
Summary of the method: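 ATP-based luminescence, 16 h compound exposure at 37 C, p53RE-bla HCT-116 cells at 4,000/well.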

Sequence of Peroxisome proliferator-activated receptor alpha (Homo sapiens) (Q07869 whole entry, looked up): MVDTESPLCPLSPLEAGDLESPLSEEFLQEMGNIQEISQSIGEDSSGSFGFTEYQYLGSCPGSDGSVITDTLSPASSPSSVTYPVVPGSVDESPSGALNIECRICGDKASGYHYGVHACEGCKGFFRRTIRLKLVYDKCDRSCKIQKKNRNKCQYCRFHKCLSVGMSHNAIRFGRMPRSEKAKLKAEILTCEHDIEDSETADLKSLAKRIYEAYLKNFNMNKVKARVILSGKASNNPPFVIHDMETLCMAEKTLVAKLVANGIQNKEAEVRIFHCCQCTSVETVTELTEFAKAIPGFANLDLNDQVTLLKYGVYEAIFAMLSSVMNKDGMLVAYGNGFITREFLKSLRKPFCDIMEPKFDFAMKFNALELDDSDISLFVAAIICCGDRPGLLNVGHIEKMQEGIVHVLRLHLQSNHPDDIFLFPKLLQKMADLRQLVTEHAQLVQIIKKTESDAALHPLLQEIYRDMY

CCCC[N+](=O)[O-]
inactive: outcome [1] | outcome [2] | outcome [3] | outcome [4] | outcome [5] | outcome [6] | Potency [7] | outcome [8] | Potency [9] | Potency [10] | Potency [11] | Potency [12] | Potency [13] | Potency [14] | Potency [15] | Potency [16] | Potency [17] | max response [18] 1.08% | max response [19] -6.09% | Potency [20]

Cl/C=C/Cl
inactive: outcome [1] | outcome [2] | outcome [3] | outcome [4] | outcome [5] | outcome [6] | Potency [7] | outcome [8] | Potency [9] | Potency [10] | Potency [11] | Potency [12] | Potency [13] | Potency [14] | Potency [15] | Potency [16] | Potency [17] | max response [18] -4.81% | max response [19] -15.8% | Potency [20]

CN(C)C(=O)Nc1cccc(C(F)(F)F)c1
inactive: outcome [1] | outcome [2] | outcome [3] | outcome [4] | outcome [5] | outcome [6] | Potency [7] | outcome [8] | Potency [9] | Potency [10] | Potency [11] | Potency [12] | Potency [13] | Potency [14] | Potency [15] | Potency [16] | Potency [17] | max response [18] -1.29% and 0.409% | max response [19] 3% and -3.2% | Potency [20]

CC(C)[N+](=O)[O-]
inactive: outcome [1] | outcome [2] | outcome [3] | outcome [4] | outcome [5] | outcome [6] | Potency [7] | outcome [8] | Potency [9] | Potency [10] | Potency [11] | Potency [12] | Potency [13] | Potency [14] | Potency [15] | Potency [16] | Potency [17] | max response [18] -6.42% | max response [19] -8.31% | Potency [20]

O=C(Cl)c1ccccc1F
inactive: outcome [1] | outcome [2] | outcome [3] | outcome [4] | outcome [5] | outcome [6] | Potency [7] | outcome [8] | Potency [9] | Potency [10] | Potency [11] | Potency [12] | Potency [13] | Potency [14] | Potency [15] | Potency [16] | Potency [17] | max response [18] -1.25% | max response [19] -8.76% | Potency [20]

O=[N+]([O-])c1cc(Cl)c(Cl)c(Cl)c1
inactive: outcome [1] | outcome [2] | outcome [3] | outcome [4] | outcome [5] | outcome [6] | Potency [7] | outcome [8] | Potency [9] | Potency [10] | Potency [11] | Potency [12] | Potency [13] | Potency [14] | Potency [15] | Potency [16] | Potency [17] | max response [18] -4.23% | max response [19] -14.7% | Potency [20]

Oc1c(Cl)c(Cl)cc(Cl)c1Cl
inactive: outcome [1] | outcome [2] | outcome [3] | outcome [4] | outcome [5] | outcome [6] | Potency [7] | outcome [8] | Potency [9] | Potency [10] | Potency [11] | Potency [12] | Potency [13] | Potency [14] | Potency [15] | Potency [16] | Potency [17] | max response [19] 1.93% | Potency [20]
